This is part of a sample that, as a whole, favours compounds with a hit. Of some 79,000 tested, about 15% had one in any assay. The source made the active and inactive calls. Cut-off read from the data, not from the text of the source: active = growth inhibition above about 70%; inactive = the rest.
Key:
[1] = NCI Yeast Anticancer Drug Screen. Data for the rad50 strain (AID 155);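 note: 0% = growth of vehicle-only cultures of the same strain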; conditions: S. cerevisiae rad50 strain growth inhibition; at 50.0 µM; stronger effect = higher value
Outline: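 Growth of the mutant yeast was measured after compound exposure and referenced to vehicle-treated cultures.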

[2] = NCI Yeast Anticancer Drug Screen. Data for the mec2-1 strain (AID 157); conditions: S. cerevisiae mec2-1 strain, at 50.0 µM, stronger effect = higher value
Outline: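 Readout is yeast growth inhibition, normalised to vehicle-treated controls, in the mec2-1 strain exposed to compound.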

[3] = NCI Yeast Anticancer Drug Screen. Data for the sgs1 mgt1 strain (AID 161);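 note: 0% = growth of cultures given vehicle only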; conditions: S. cerevisiae sgs1 mgt1 strain, at 50.0 µM, stronger effect = higher value
Outline: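 Percent growth inhibition was derived by comparing compound-exposed mutant yeast with vehicle-exposed cultures. The strain carries alterations in DNA damage repair.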

[4] = NCI Yeast Anticancer Drug Screen. Data for the cln2 rad14 strain (AID 165);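 note: 0% = growth equal to vehicle treated cultures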; conditions: S. cerevisiae cln2 rad14 strain, at 50.0 µM, stronger effect = higher value
Outline: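 Relative to vehicle controls, growth inhibition of compound-treated cln2 rad14 yeast was recorded.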

[5] = NCI Yeast Anticancer Drug Screen. Data for the bub3 strain (AID 167); conditions: S. cerevisiae bub3 mutant strain, at 50.0 µM, stronger effect = higher value
Outline: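 Whole-cell yeast assay. The mutant strain was incubated with compounds, and growth inhibition was determined by comparison with vehicle-treated cells.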

[6] = NCI Yeast Anticancer Drug Screen. Data for the mlh1 rad18 strain (AID 175); conditions: S. cerevisiae mlh1 rad18 strain growth inhibition; at 50.0 µM; stronger effect = higher value
Outline: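 Test agents were incubated with a yeast strain of defined genotype (DNA damage repair defect). Inhibition of growth was derived by comparison with vehicle-exposed cultures.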

Row | SMILES | growth inhibition [1] | growth inhibition [2] | growth inhibition [3] | growth inhibition [4] | growth inhibition [5] | growth inhibition [6]
1 | COc1ccc(-c2coc3c4c(ccc3c2=O)OCO4)cc1OC | 3.6% (inactive) | -13.4% (inactive) | 0.45% (inactive) | 7.2% (inactive) | -8.45% (inactive) | -30.8% (inactive)
2 | CC(C)/C(Cl)=N/OC(=O)Nc1cccc(C(F)(F)F)c1 | 35.7% (inactive) | 38.3% (inactive) | 85% (active) | 24.8% (inactive) | 65.5% (inactive) | -91.7% (inactive)
3 | O=C(CCc1ccc(O)c(O)c1)c1ccc(O)c(O)c1O | 2.05% (inactive) | -19.9% (inactive) | 9.1% (inactive) | 2.6% (inactive) | -17.1% (inactive) | -33.9% (inactive)
4 | CNC(=S)/C(=N\Nc1nc[nH]c1C(N)=O)C(N)=S | -3.7% (inactive) | 7.85% (inactive) | 38.5% (inactive) | -0.8% (inactive) |  | 21.1% (inactive)
5 | CCCCCCCCCC(=O)CC(=O)c1c(O)cc(O)cc1O | 87.8% (active) | 91.3% (active) | 12.2% (inactive) | 22.4% (inactive) |  | 91.7% (active)
6 | OCC(CO)(CO)COCC(CO)(CO)COCC(CO)(CO)CO | -43% (inactive) | -42.5% (inactive) | -20.9% (inactive) |  | -9.15% (inactive) | -25.1% (inactive)
7 | N#Cc1nc(C(F)(F)F)oc1N | -2.6% (inactive) | -1% (inactive) | -0.95% (inactive) |  | -3.3% (inactive) | -42.4% (inactive)
8 | CC(=O)[CH-]C(=O)c1ccccc1.CC(=O)[CH-]C(=O)c1ccccc1.O=S(=O)([O-])c1cc([O-])c2c([O-])cc(S(=O)(=O)[O-])cc2c1.[Na+].[Zr+4] | 21.3% (inactive) | -7.6% (inactive) | 25.6% (inactive) |  | 37.9% (inactive) | 10.8% (inactive)
9 | COc1c2c(c3c(c1OC)c(=O)c1ccccc1n3C)OCO2 | 6.25% (inactive) | 10.8% (inactive) | 16.8% (inactive) |  | 8.8% (inactive) | 13.2% (inactive)
10 | CNc1nc2c(C)ccc3[nH]c(N(C)C)nc3c-2n1 | 14.2% (inactive) | -32.8% (inactive) | 11.3% (inactive) |  | 4.65% (inactive) | -10.9% (inactive)
11 | Clc1ccc(C2NN=C3c4ccccc4OCC32)cc1 (stereo not drawn) | -7.85% (inactive) | -24.1% (inactive) | -3% (inactive) | 7.85% (inactive) |  | 17.2% (inactive)
